Test results published in PubChem BioAssay (NCATS).
Records with an inconclusive call do not appear. Active and inactive are the calls of the source. Calls come from the whole dose curve; as a rule, active = well fitted curve in the direction sought with a large enough effect; inconclusive = small, poorly fitted or top-dose-only effect, or another doubt; inactive = no such curve, though single readings can be large; an effect the other way counts as inactive or inconclusive.

Key:
[1] = target: Glutathione peroxidase 1 (Homo sapiens) (UniProt P07203); test: Primary qHTS Assay for Inhibitors of Recombinant Selenoprotein Glutathione Peroxidase 1 (GPX1) (AID 1845191); note: nearly all actives have a fitted effect of over 65% in size; for activity, negative = inhibition: % is set by controls: 0 for no effect and ±100 for the full control effect
In short: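 10 nM GPX1 + cpd, 30 min RT; start w/ 1 mM GSH, 0.5 mM cumene hydroperoxide, 0.5 mM NADPH, 100 nM GR, 0.01% BSA; buffer 50 mM Tris-HCl pH 7.5, 2 mM EDTA, 150 mM NaCl; Fl 340/450, 0 & 15 min.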

[2] = target: Phospholipid hydroperoxide glutathione peroxidase GPX4 (Homo sapiens) (UniProt P36969); test: Primary qHTS Assay for Inhibitors of Recombinant Selenoprotein Glutathione Peroxidase 4 (GPX4) (AID 1845192); note: series mostly up to about 50 µM; % is set by controls: 0 for no effect and ±100 for the full control effect; nearly all actives have a fitted effect of over 65% in size
In short: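 NADPH consumption, followed by fluorescence at 340/450 nm between 0 and 15 min, reports GPX4 activity via coupled glutathione reductase (100 nM). Enzyme 200 nM was pre-exposed to compound 30 min; 0.5 mM cumene hydroperoxide and 1 mM GSH served as substrates.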

[3] = target: Luciferin 4-monooxygenase (Photinus pyralis) (UniProt P08659); test: Primary firefly luciferase (FLuc) qHTS assay for identification of artifact compounds. (AID 1845220); note: nearly all actives have a fitted effect of over 60% in size;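 for activity change, negative = inhibition: series mostly up to about 54 µM; plate controls were DMSO vehicle for no effect and no enzyme for full effect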
In short: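 Compounds sat 15 min at room temperature with 10 uM luciferin and 10 uM ATP (pH 7.6 Tris acetate). Firefly luciferase (10 nM final) was then added, and luminescence was read 5 min later. Data normalized to no-enzyme and DMSO controls were Hill-fitted.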

[4] = Primary fluorescence-based thiol-reactive (MSTI) qHTS assay for identification of artifact compounds. (AID 1845221);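 note: series mostly up to about 54 µM; thiol-reactive compounds lower the probe fluorescence signal; nearly all actives have a fitted effect of over 65% in size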
In short: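 Compounds were incubated 1 h at room temperature in the dark with the MSTI probe (4 uM) in PBS pH 7.4, 2% DMSO. Signals were normalized between Acetyl-MSTI and MSTI.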

[5] = tested on: Nanoluciferase (engineered Oplophorus gracilirostris luciferase); test: Primary Nanoluciferase (NLuc) qHTS assay for identification of artifact compounds. (AID 1845222);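 note: series mostly up to about 54 µM; 0% = DMSO and -100% = no enzyme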
In short: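 Luminescence from secreted NLuc (filtered, 1:55-diluted S16 cell medium) read 5 min after Nano-Glo substrate; compounds preincubated 15 min, RT. Hill fits of inhibition normalized to DMSO and no-enzyme.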

[6] = Primary redox qHTS assay for identification of artifact compounds. (AID 1845223);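 note: 0% = DMSO and 100% = reference compound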
In short: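 Amplex Red (25 uM) and HRP (250 mU/mL) in HBSS, with compounds for 15 min, then 250 uM DTT for 30 min, room temperature, dark. Fluorescence 525/598 nm read; normalized to DMSO and 10 uM DA3003; Hill fit.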

Glutathione peroxidase 1 (Homo sapiens), sequence (P07203 whole entry, looked up): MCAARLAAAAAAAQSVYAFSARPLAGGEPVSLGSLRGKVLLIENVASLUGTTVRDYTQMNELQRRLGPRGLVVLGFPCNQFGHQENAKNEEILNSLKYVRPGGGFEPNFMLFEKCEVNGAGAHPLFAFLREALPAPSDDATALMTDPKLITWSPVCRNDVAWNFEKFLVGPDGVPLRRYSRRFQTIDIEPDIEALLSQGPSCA
Phospholipid hydroperoxide glutathione peroxidase GPX4 (Homo sapiens), sequence (P36969 whole entry, looked up): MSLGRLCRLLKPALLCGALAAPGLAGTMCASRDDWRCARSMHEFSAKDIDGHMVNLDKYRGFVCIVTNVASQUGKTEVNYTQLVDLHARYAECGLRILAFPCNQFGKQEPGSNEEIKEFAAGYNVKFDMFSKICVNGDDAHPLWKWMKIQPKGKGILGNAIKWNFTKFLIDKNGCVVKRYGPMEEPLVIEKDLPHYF

Cc1csc(NC(=O)c2ccc(COc3cccc(Cl)c3)o2)n1
inactive: Potency [1] | Potency [2] | Potency [3] | Potency [4] | Potency [5] | Potency [6]

N#Cc1ccc2[nH]cc(CCCCN3CCN(c4ccc5oc(C(N)=O)cc5c4)CC3)c2c1
inactive: Potency [1] | Potency [2] | Potency [3] | Potency [4] | Potency [5] | Potency [6]

CC1CC(C(O)C(C)(C)O)OC2CC3(C)C4(C)CCC5C(C)(C)C(=O)CCC5(C)C4CCC3(O)C12O (stereo not given)
inactive: Potency [1] | Potency [2] | Potency [3] | Potency [4] | Potency [5] | Potency [6]

CC(=O)O[C@@H]1C[C@@H](OC(C)=O)C(C)(C)/C=C/[C@H](C)[C@H](OC(C)=O)[C@@]2(O)C[C@H](C)[C@H](OC(=O)c3ccccc3)[C@@H]2/C=C/1C
inactive: Potency [1] | Potency [2] | Potency [3] | Potency [4] | Potency [5] | Potency [6]

CC(C)c1nnc(-c2ccc(-c3ccccc3)nc2)n1-c1cccc2nonc12
inactive: Potency [1] | Potency [2] | Potency [3] | Potency [4] | Potency [5] | Potency [6]

CC(=O)OC1C[C@]2(C)C(O)CC(C)=C[C@H](OC(=O)c3ccc(O)cc3)C2[C@]1(O)C(C)C (stereo not given in full)
inactive: Potency [1] | Potency [2] | Potency [3] | Potency [4] | Potency [5] | Potency [6]

CCC(C)C(=O)OC1CC(O)C23C4OCC5(C(O)CC2C1(C)C(O)O4)C3C(=O)C(O)C1(C)C(O)(c2ccoc2)CC2OC251 (stereo not given)
inactive: Potency [1] | Potency [2] | Potency [3] | Potency [4] | Potency [5] | Potency [6]

Cc1c(C(=O)N2CCOc3ccc(-c4ccc(N)nc4)cc3C2)ccc(S(C)(=O)=O)c1F
inactive: Potency [1] | Potency [2] | Potency [3] | Potency [4] | Potency [5] | Potency [6]

Cc1cccc(-c2[nH]c(Cc3cccc(C(N)=O)c3)nc2-c2ccc3nccnc3c2)n1
inactive: Potency [1] | Potency [2] | Potency [3] | Potency [4] | Potency [5] | Potency [6]

C[C@@H]1O[C@@H](O[C@@H]2[C@@H](O[C@@H]3O[C@@H](C)[C@H](O[C@@H]4OC[C@H](O)[C@H](O[C@@H]5OC[C@@H](O)[C@H](O)[C@H]5O)[C@H]4O)[C@@H](O[C@@H]4OC[C@](O)(CO)[C@H]4O)[C@H]3O)[C@H](OC(=O)[C@]34CCC(C)(C)C[C@H]3C3=CCC5[C@@]6(C)C[C@H](O)[C@H](O[C@@H]7O[C@H](CO[C@@H]8OC[C@H](O)[C@H](O)[C@H]8O)[C@@H](O)[C@H](O)[C@H]7O)C(C)(C)C6CC[C@@]5(C)[C@]3(C)C[C@H]4O)OC[C@H]2O)[C@H](O)[C@H](O)[C@H]1O (stereo not given in full)
inactive: activity, negative = inhibition [1] 1.11% [at 9.52 µM] | activity change, negative = inhibition [2] -0.822% [at 9.73 µM] | activity change, negative = inhibition [3] 1.22% [at 11.6 µM] | activity change, negative = thiol reactive [4] 203% [at 11.5 µM] | activity, negative = inhibition [5] 1.99% [at 11.6 µM] | redox activity (% of DA3003) [6] 6.31% [at 11.5 µM]

COc1ccc(C(=O)C2CCN(CC(=O)N(Cc3nc4c(c(=O)[nH]3)COCC4)CC3CC3)CC2)cc1
inactive: Potency [1] | Potency [2] | Potency [3] | Potency [4] | Potency [5] | Potency [6]

C[C@@H]1O[C@@H](O[C@H]2[C@H](O)[C@@H](O[C@@H]3O[C@H](CO)[C@@H](O)[C@H](O[C@@H]4O[C@H](CO)[C@@H](O)[C@H](O)[C@H]4O)[C@H]3O)[C@H](O[C@H]3CC[C@@]4(C)C(=CC[C@@H]5C4CC[C@@]4(C)C5C[C@@H]5OC6(CC[C@@](C)(CO[C@@H]7O[C@H](CO)[C@@H](O)[C@H](O)[C@H]7O)O6)[C@@H](C)[C@@H]54)C3)O[C@@H]2CO)[C@H](O)[C@H](O)[C@H]1O (stereo not given in full)
inactive: activity, negative = inhibition [1] -7.69% [at 9.52 µM] | activity change, negative = inhibition [2] -8.14% [at 9.73 µM] | activity change, negative = inhibition [3] -3.7% [at 11.6 µM] | activity change, negative = thiol reactive [4] 201% [at 11.5 µM] | activity, negative = inhibition [5] -0.894% [at 11.6 µM] | redox activity (% of DA3003) [6] 7.08% [at 11.5 µM]

O=C(Cc1ccc(-c2ccccc2)cc1)NC1CCC1
inactive: Potency [1] | Potency [2] | Potency [3] | Potency [4] | Potency [5] | Potency [6]

CC(=O)C12OC(C)(C)OC1CC1C3CCC4=CC(=O)C=CC4(C)C3(F)C(O)CC12C (stereo not given)
inactive: Potency [1] | Potency [2] | Potency [3] | Potency [4] | Potency [5] | Potency [6]

CC1(C(=O)O)CCCC2(C)C3=CCC4CC3(CCC12)CC4CO (stereo not given)
inactive: Potency [1] | Potency [2] | Potency [3] | Potency [4] | Potency [5] | Potency [6]

O=C(Nc1ccc(S(=O)(=O)Nc2ccccc2Cl)c(Cl)c1)c1ccccn1
inactive: Potency [1] | Potency [2] | Potency [3] | Potency [4] | Potency [5] | Potency [6]

Cc1c(F)cc(C(=O)NC2CC2)cc1-c1c(F)cn2c(C(C)(C)C)nnc2c1F
inactive: Potency [1] | Potency [2] | Potency [3] | Potency [4] | Potency [5] | Potency [6]

C[S+](CC[C@H](N)C(=O)[O-])C[C@H]1O[C@@H](n2cnc3c(N)ncnc32)[C@H](O)[C@@H]1O (stereo not given in full)
inactive: Potency [1] | Potency [2] | Potency [3] | Potency [4] | Potency [5] | Potency [6]

C[C@@H]1CC[C@]2(C(=O)O[C@@H]3O[C@H](CO)[C@@H](O)[C@H](O)[C@H]3O)CC[C@]3(C)C(=CCC4[C@@]5(C)C[C@@H](O)[C@H](O)[C@](C)(C(=O)O)C5CC[C@]43C)[C@@H]2[C@]1(C)O (stereo not given in full)
inactive: Potency [1] | Potency [2] | Potency [3] | Potency [4] | Potency [5] | Potency [6]

CC(C)C(C(=O)N(C)C(C)C(N)=O)N(C)C(=O)C1CCCN1C(=O)/C=C/C=C/C(O)C(C)O (stereo not given)
inactive: Potency [1] | Potency [2] | Potency [3] | Potency [4] | Potency [5] | Potency [6]
